# In the supplement of paper PMC8728848:
# This excerpt belongs to a sample that is enriched for the strongest signals.
# B1: AT5G24760(45) (Arabidopsis thaliana), Q8LEB2 (protein)
# chain: MSASSSSFEQPQVITCNAAVAWRAGEPLVMEEVEVSPPQPLEIRIKVVCTSLCRSDLSAWESQSLLPRIFGHEAAGIVESIGEGVTEFEKGDHVLAVFTGECGSCRHCISGKSNMCQVLGMERKGLMHSDQKTRFSIKGKPVYHYCAVSSFSEYTVVHSGCAVKVDPLAPLHKICLLSCGVAAGLGAAWNVADVQKGSSVVIFGLGTVGLSVAQGAKLRGAAQILGVDINPAKAEQAKTFGVTDFINSNDLSEPIPQVIKRMTGGGADFSFECVGDTGIATTALQSCSDGWGMTVTLGVPKAKPEVSAHYGLFLSGKSLKGTLFGGWKPKSDLPSLIDKYMNKEIMIDEFITHNLSFDEINKAFVLMREGKCLRCVLHMPK
# Key:
# Experiment in all cases: glycan array binding signal (z-score within array); higher = stronger binding
# Conditions in all cases: glycan notation: IUPAC condensed, linker removed
# [1] = target: Fuc(a1-2)Gal(b1-3)GalNAc(b1-3)Gal(a1-4)Gal(b1-4)Glc
# Summary of the method: (§1)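 Glycan array data were curated from 3228 arrays in the Consortium for Functional Glycomics database and kept only where the protein sequence was available. Glycan names were converted to IUPAC-condensed notation, and columns mapping to the same glycan were averaged. The binding signal is a within-array Z-score, averaged across arrays of the same protein sequence at different concentrations or buffers and across linkers. Negative Z-scores can be read as non-binding.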
# [2] = target: Fuc(a1-2)Gal(b1-4)GlcNAc(b1-3)[Fuc(a1-3)[Gal(b1-4)]GlcNAc(b1-6)]Gal(b1-4)Glc
# Summary of the method: as §1
# [3] = target: Fuc(a1-2)Gal(b1-4)[Fuc(a1-3)]GlcNAc(b1-2)Man(a1-3)[Fuc(a1-2)Gal(b1-4)[Fuc(a1-3)]GlcNAc(b1-2)Man(a1-6)]Man(b1-4)GlcNAc(b1-4)[Fuc(a1-6)]GlcNAc
# Summary of the method: as §1
# [4] = target: Fuc(a1-2)Gal(b1-4)[Fuc(a1-3)]GlcNAc(b1-3)GalNAc
# Summary of the method: as §1
# Fuc(a1-2)[Gal(a1-3)]Gal = target: Fuc(a1-2)[Gal(a1-3)]Gal
# Summary of the method: as §1
# [5] = target: Fuc(a1-2)[Gal(a1-3)]Gal(b1-3)GlcNAc
# Summary of the method: as §1
# [6] = target: Fuc(a1-2)[Gal(a1-3)]Gal(b1-4)GlcNAc(b1-3)[Fuc(a1-2)[Gal(a1-3)]Gal(b1-4)GlcNAc(b1-6)]GalNAc
# Summary of the method: as §1
# [7] = target: Fuc(a1-2)[GalNAc(a1-3)]Gal(b1-3)GlcNAc(b1-3)GalNAc
# Summary of the method: as §1
# [8] = target: Fuc(a1-2)[GalNAc(a1-3)]Gal(b1-4)GlcNAc(b1-2)Man
# Summary of the method: as §1
# [9] = target: Fuc(a1-2)[GalNAc(a1-3)]Gal(b1-4)[Fuc(a1-3)]GlcNAc(b1-3)GalNAc
# Summary of the method: as §1
# [10] = target: Fuc(a1-3)[GalNAc(b1-4)]GlcNAc
# Summary of the method: as §1
# Fuc(a1-4)GlcNAc = target: Fuc(a1-4)GlcNAc
# Summary of the method: as §1
# Gal(a1-3)Gal = target: Gal(a1-3)Gal
# Summary of the method: as §1
# Gal(a1-3)Gal(b1-3)GlcNAc = target: Gal(a1-3)Gal(b1-3)GlcNAc
# Summary of the method: as §1
# [11] = target: Gal(a1-3)[Gal(a1-4)]Gal(b1-4)GlcNAc
# Summary of the method: as §1
# Gal(b1-3)GalNAc = target: Gal(b1-3)GalNAc
# Summary of the method: as §1
# [12] = target: Gal(b1-3)GlcNAc(b1-3)Gal(b1-4)GlcNAc
# Summary of the method: as §1
# [13] = target: Gal(b1-4)GlcNAc(b1-2)[Gal(b1-4)GlcNAc(b1-6)]Man(a1-6)[GlcNAc(b1-4)][Gal(b1-4)GlcNAc(b1-2)Man(a1-3)]Man(b1-4)GlcNAc(b1-4)GlcNAc
# Summary of the method: as §1
# [14] = target: Gal(b1-4)GlcNAc(b1-3)Gal(b1-4)GlcNAc(b1-3)Gal(b1-4)GlcNAc(b1-3)Gal(b1-4)GlcNAc(b1-2)[Gal(b1-4)GlcNAc(b1-3)Gal(b1-4)GlcNAc(b1-3)Gal(b1-4)GlcNAc(b1-3)Gal(b1-4)GlcNAc(b1-6)]Man(a1-6)[Gal(b1-4)GlcNAc(b1-3)Gal(b1-4)GlcNAc(b1-3)Gal(b1-4)GlcNAc(b1-3)Gal(b1-4)GlcNAc(b1-2)Man(a1-3)]Man(b1-4)GlcNAc(b1-4)[Fuc(a1-6)]GlcNAc
# Summary of the method: as §1
# [15] = target: Gal(b1-4)GlcNAc(b1-3)Gal(b1-4)GlcNAc(b1-3)Gal(b1-4)GlcNAc(b1-3)Gal(b1-4)GlcNAc(b1-3)Gal(b1-4)GlcNAc(b1-3)Gal(b1-4)GlcNAc(b1-2)Man(a1-3)[Gal(b1-4)GlcNAc(b1-3)Gal(b1-4)GlcNAc(b1-3)Gal(b1-4)GlcNAc(b1-3)Gal(b1-4)GlcNAc(b1-3)Gal(b1-4)GlcNAc(b1-3)Gal(b1-4)GlcNAc(b1-2)Man(a1-6)]Man(b1-4)GlcNAc(b1-4)GlcNAc
# Summary of the method: as §1
# [16] = target: Gal(b1-4)GlcNAc(b1-6)GalNAc
# Summary of the method: as §1
# [17] = target: Gal(b1-4)GlcNAc(b1-6)[Gal(b1-3)]GalNAc
# Summary of the method: as §1
# [18] = target: Gal3S(b1-3)[Fuc(a1-4)]GlcNAc
# Summary of the method: as §1
# [19] = target: Gal3S(b1-4)[Fuc(a1-3)]Glc6S
# Summary of the method: as §1
# [20] = target: GalNAc(b1-3)Gal(a1-4)Gal(b1-4)GlcNAc(b1-3)Gal(b1-4)Glc
# Summary of the method: as §1
# [21] = target: GalNAc(b1-3)Gal(a1-6)Gal(b1-4)Glc
# Summary of the method: as §1
# GalNAc(b1-3)GlcNAc = target: GalNAc(b1-3)GlcNAc
# Summary of the method: as §1
# GalNAc(b1-4)GlcNAc = target: GalNAc(b1-4)GlcNAc
# Summary of the method: as §1
# [22] = target: GlcNAc(b1-2)Gal(b1-3)GalNAc
# Summary of the method: as §1
# [23] = target: GlcNAc(b1-2)[GlcNAc(b1-4)]Man(a1-3)[GlcNAc(b1-2)Man(a1-6)]Man(b1-4)GlcNAc(b1-4)GlcNAc
# Summary of the method: as §1
# [24] = target: GlcNAc(b1-2)[GlcNAc(b1-4)]Man(a1-3)[GlcNAc(b1-4)][GlcNAc(b1-2)Man(a1-6)]Man(b1-4)GlcNAc(b1-4)GlcNAc
# Summary of the method: as §1
# [25] = target: GlcNAc(b1-3)Gal(b1-4)GlcNAc(b1-3)Gal(b1-4)GlcNAc(b1-2)Man(a1-3)[GlcNAc(b1-3)Gal(b1-4)GlcNAc(b1-3)Gal(b1-4)GlcNAc(b1-2)Man(a1-6)]Man(b1-4)GlcNAc(b1-4)GlcNAc
# Summary of the method: as §1
# [26] = target: GlcNAc(b1-4)Gal(b1-4)GlcNAc
# Summary of the method: as §1
# [27] = target: Man(a1-3)[Man(a1-6)]Man(b1-4)GlcNAc(b1-4)[Fuc(a1-6)]GlcNAc
# Summary of the method: as §1
# [28] = target: Neu5Ac(a2-3)Gal(b1-3)GlcNAc(b1-3)GalNAc
# Summary of the method: as §1
# [29] = target: Neu5Ac(a2-3)Gal(b1-4)GlcNAc(b1-2)[Neu5Ac(a2-3)Gal(b1-4)GlcNAc(b1-6)]Man(a1-6)[Neu5Ac(a2-3)Gal(b1-4)GlcNAc(b1-2)Man(a1-3)]Man(b1-4)GlcNAc(b1-4)GlcNAc
# Summary of the method: as §1
# [30] = target: Neu5Ac(a2-3)Gal(b1-4)GlcNAc(b1-3)Gal
# Summary of the method: as §1
# [31] = target: Neu5Ac(a2-3)Gal(b1-4)GlcNAc(b1-3)[Neu5Ac(a2-3)Gal(b1-4)GlcNAc(b1-6)]GalNAc
# Summary of the method: as §1
# [32] = target: Neu5Ac(a2-3)Gal(b1-4)[Fuc(a1-3)]GlcNAc(b1-3)GalNAc
# Summary of the method: as §1
# [33] = target: Neu5Ac(a2-3)Gal(b1-4)[Fuc(a1-3)]GlcNAc(b1-6)[Neu5Ac(a2-3)Gal(b1-3)]GalNAc
# Summary of the method: as §1
# [34] = target: Neu5Ac(a2-6)Gal(b1-4)GlcNAc(b1-3)Gal(b1-4)GlcNAc
# Summary of the method: as §1
# [35] = target: Neu5Ac(a2-6)Gal(b1-4)GlcNAc(b1-3)Gal(b1-4)GlcNAc(b1-3)[Neu5Ac(a2-6)Gal(b1-4)GlcNAc(b1-3)Gal(b1-4)GlcNAc(b1-6)]GalNAc
# Summary of the method: as §1
# [36] = target: Neu5Ac(a2-8)Neu5Ac(a2-3)[GalNAc(b1-4)]Gal(b1-4)Glc
# Summary of the method: as §1
# [37] = target: Neu5Ac(a2-8)Neu5Ac(a2-8)Neu5Ac(a2-3)[Gal(b1-3)GalNAc(b1-4)]Gal(b1-4)Glc
# Summary of the method: as §1
# [38] = target: Neu5Gc(a2-3)Gal(b1-4)[Fuc(a1-3)]GlcNAc
# Summary of the method: as §1
binder,measurement,setting,value
B1,glycan array binding signal (z-score),[1],-0.051
same,glycan array binding signal (z-score),[2],0.166
same,glycan array binding signal (z-score),[3],0.395
same,glycan array binding signal (z-score),[4],4.6
same,glycan array binding signal (z-score),Fuc(a1-2)[Gal(a1-3)]Gal,0.984
same,glycan array binding signal (z-score),[5],-0.224
same,glycan array binding signal (z-score),[6],0.627
same,glycan array binding signal (z-score),[7],3.83
same,glycan array binding signal (z-score),[8],-0.179
same,glycan array binding signal (z-score),[9],6.82
same,glycan array binding signal (z-score),[10],1.18
same,glycan array binding signal (z-score),Fuc(a1-4)GlcNAc,1.12
same,glycan array binding signal (z-score),Gal(a1-3)Gal,0.612
same,glycan array binding signal (z-score),Gal(a1-3)Gal(b1-3)GlcNAc,7.36
same,glycan array binding signal (z-score),[11],6.01
same,glycan array binding signal (z-score),Gal(b1-3)GalNAc,0.106
same,glycan array binding signal (z-score),[12],-0.138
same,glycan array binding signal (z-score),[13],-1.03
same,glycan array binding signal (z-score),[14],-0.779
same,glycan array binding signal (z-score),[15],-0.887
same,glycan array binding signal (z-score),[16],1.23
same,glycan array binding signal (z-score),[17],-0.485
same,glycan array binding signal (z-score),[18],0.437
same,glycan array binding signal (z-score),[19],2.68
same,glycan array binding signal (z-score),[20],-0.632
same,glycan array binding signal (z-score),[21],-0.337
same,glycan array binding signal (z-score),GalNAc(b1-3)GlcNAc,0.645
same,glycan array binding signal (z-score),GalNAc(b1-4)GlcNAc,3.23
same,glycan array binding signal (z-score),[22],2.61
same,glycan array binding signal (z-score),[23],1.01
same,glycan array binding signal (z-score),[24],-0.932
same,glycan array binding signal (z-score),[25],1.14
same,glycan array binding signal (z-score),[26],2.53
same,glycan array binding signal (z-score),[27],-0.202
same,glycan array binding signal (z-score),[28],-0.553
same,glycan array binding signal (z-score),[29],-0.601
same,glycan array binding signal (z-score),[30],-0.951
same,glycan array binding signal (z-score),[31],-1.2
same,glycan array binding signal (z-score),[32],3.17
same,glycan array binding signal (z-score),[33],2.76
same,glycan array binding signal (z-score),[34],-0.877
same,glycan array binding signal (z-score),[35],-0.602
same,glycan array binding signal (z-score),[36],-0.388
same,glycan array binding signal (z-score),[37],0.125
same,glycan array binding signal (z-score),[38],-0.203
